Test results: PubChem BioAssay (NCATS)
Inconclusive results are not listed. Activity calls are given as the source filed them. Calls follow the shape of the dose curve; as a rule, active = well fitted cell-killing curve with a large enough effect; inconclusive = small, poorly fitted or top-dose-only effect; inactive = flat fitted curve, though single readings scatter.

experiment: Cell Viability - LYMP2-023 (AID 975); details: LYMP2-023 lymphoblastoid cell viability; series mostly up to 92.2 µM; also: nearly all actives have a fitted effect of over 55% in size
Source text: NIH Chemical Genomics Center [NCGC]
NIH Molecular Libraries Screening Centers Network [MLSCN]
National Institutes of Environmental Health Sciences [NIEHS]
National Toxicology Program [NTP]
We have developed a 1536-well cell-based assay for quantitative high throughput screening (qHTS) against a number of cell lines to determine in vitro cytotoxicity of small molecules. This particular assay uses a human lymphoblastoid cell line (LYMP2-023) purchased from Coriell Institute for Medical Research.
NCGC Assay Protocol Summary:
The CellTiter-Glo luminescent cell viability assay (Promega) is a homogeneous method to measure the number of viable cells in culture. The end point readout of this assay is based on quantitation of intracellular ATP, an indicator of metabolic activity, using the luciferase reaction. Luciferase catalyzes the oxidation of beetle Luciferin to oxyluciferin and light in the presence of ATP. The luminescent signal is proportional to amount of ATP present.
Using the CellTiter-Glo luminescent cell viability assay, the amount of cellular ATP was measured in the lymphoblastoid cell line with complete culture medium following compound treatment for 24 hours. The assay was performed in opaque white Kalypsys 1536-well plates. In the screen, tetraoctylammonium bromide was used as positive control. Library compounds were measured for their ability to cause acute toxicity in the cell line, as reflected by a decrease in intracellular ATP levels, in a concentration-dependent manner. […] AC50 values were determined from concentration-response data modeled with the standard Hill equation.
qHTS protocol for CellTiter Glo lymphoblastoid cellular assay
[Step] [Parameter] [Value] [Description]
1. Reagent; 5 uL; 2500 lymphoblastoid cells/well
2. Time; 5 hr; 37 C incubation
4. Controls; 23 nL; Tetraoctylammonium bromide 6.4pM to 92 uM
5. Time; 24 hr; 37 C incubation
6. Reagent; 5 uL; CellTiter Glo reagent
7. Time; 30 min; Room Temperature
8. Detection; Luminescence; Viewlux plate reader
Keywords: cell viability, cytotoxicity, lymphoblastoid cell line, luminescence, NTPHTS, NTPHTS_NCGC, NIEHS, DSSTox, MLSMR, MLSCN, NIH Roadmap, qHTS, NCGC

SMILES | outcome
COc1cc(OC)c(OC)cc1C=O | inactive
C[C@]12CCC(=O)C=C1CC[C@@H]1[C@@H]2CC[C@]2(C)C(=O)CC[C@@H]12 | inactive
O=C(O)CCCc1ccc(N(CCCl)CCCl)cc1 | inactive
C[C@]1(O)CC[C@H]2[C@@H]3CCC4=CC(=O)CC[C@]4(C)[C@@]3(F)[C@@H](O)C[C@@]21C | inactive
COP(=S)(OC)Oc1ccc(SC)c(C)c1 | inactive
CCC(C)(C)c1ccc(O)cc1 | inactive
Nc1ccccc1 | inactive
CC(C)NC(C)C | inactive
CCOC(=O)CC(SP(=S)(OC)OC)C(=O)OCC (centres undefined) | inactive
CCCC(C)(COC(N)=O)COC(N)=O | inactive
CC(C)c1cccc(C(C)C)c1O | inactive
Nc1ccccc1C(=O)O | inactive
C[C@]12CCC(=O)C=C1CC[C@@H]1[C@@H]2CC[C@@]2(C)[C@H]1CC[C@]2(C)O | inactive
CN1C[C@H](C(=O)N[C@]2(C)O[C@@]3(O)[C@@H]4CCCN4C(=O)[C@H](Cc4ccccc4)N3C2=O)C=C2c3cccc4[nH]cc(c34)C[C@H]21 | inactive
NCCc1ccc(O)cc1 | inactive
COC(=O)C(c1ccccc1)C1CCCCN1 (centres undefined) | inactive
Oc1ccc(Cl)cc1 | inactive
Clc1ccc(C(c2ccc(Cl)cc2)C(Cl)(Cl)Cl)cc1 | inactive
O=P1(N(CCCl)CCCl)NCCCO1 (centres undefined) | inactive
